INS-1E GSIS act – GLuc luminescence reporter in INS-1E cells, primary screen for activators of glucose-dependent secretion of insulin | INS-1E GLuc reporter insulin secretion, 2-3 h | activation, % at 16.6 µM | 370,000 compounds, 0.61% hits;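 active = lowest replicate activation of at least 40%, so every replicate reaches that level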
DENV2 CPE – DENV2-induced cell death inhibition; DENV2-infected cells, cytopathic effect rescue, plate reader; CPE inhibition, % at 9.99 µM; 350,000 compounds, 1.7% hits; AID 651640; in the data active = CPE inhibition above about 20%, passing the limit was not always enough; inconclusive = no clear call, values can overlap the other calls; tested in BHK-21 cells
CaV13 FRET inh – Disruptors of the CACNA1D IQ motif to Ca2+-dependent inactivation inhibitor domain association, primary screening, Förster resonance energy transfer in intact living …. HEK cells, CFP/YFP FRET ICDI-IQ, plate reader, 10 min; percent FRET-ratio fall versus neutral wells. inhibition, % at 12.3 µM. 340,000 compounds, 0.098% hits;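 active = mean replicate inhibition of at least 30% and at least 1% of replicates passing that level; inconclusive = only one of the two criteria is met; inactive = neither criterion is met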
rRNA inh HTS – inhibitors of bacterial rRNA selective over humanized ribosomes | E. coli WT GFP vs humanized-ribosome RFP mutants, fluorescence, 24 h; stronger effect = lower value; DMSO median 0, no signal -100 | GFP signal change (wild-type ribosome), % (concentration not given with the values) | 350,000 compounds, 1.6% hits | AID 720706;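 active = significant combined selectivity score with lowered wild-type GFP, culture density cut under 30%, mutant RFP and density less affected; inactive = any of these conditions unmet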
ERAP1 HTS inh – ERAP1 (human) enzyme inhibition; recombinant ERAP1, Leu-AMC fluorescence, 60 min; inhibition, % at 10.7 µM; 340,000 compounds, 0.15% hits;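 active = mean replicate inhibition of at least 30%, or all replicates individually reaching that 30% level; inactive = mean below 30% and not every replicate reaching it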
Target sequence (Q9NZ08 whole entry, looked up): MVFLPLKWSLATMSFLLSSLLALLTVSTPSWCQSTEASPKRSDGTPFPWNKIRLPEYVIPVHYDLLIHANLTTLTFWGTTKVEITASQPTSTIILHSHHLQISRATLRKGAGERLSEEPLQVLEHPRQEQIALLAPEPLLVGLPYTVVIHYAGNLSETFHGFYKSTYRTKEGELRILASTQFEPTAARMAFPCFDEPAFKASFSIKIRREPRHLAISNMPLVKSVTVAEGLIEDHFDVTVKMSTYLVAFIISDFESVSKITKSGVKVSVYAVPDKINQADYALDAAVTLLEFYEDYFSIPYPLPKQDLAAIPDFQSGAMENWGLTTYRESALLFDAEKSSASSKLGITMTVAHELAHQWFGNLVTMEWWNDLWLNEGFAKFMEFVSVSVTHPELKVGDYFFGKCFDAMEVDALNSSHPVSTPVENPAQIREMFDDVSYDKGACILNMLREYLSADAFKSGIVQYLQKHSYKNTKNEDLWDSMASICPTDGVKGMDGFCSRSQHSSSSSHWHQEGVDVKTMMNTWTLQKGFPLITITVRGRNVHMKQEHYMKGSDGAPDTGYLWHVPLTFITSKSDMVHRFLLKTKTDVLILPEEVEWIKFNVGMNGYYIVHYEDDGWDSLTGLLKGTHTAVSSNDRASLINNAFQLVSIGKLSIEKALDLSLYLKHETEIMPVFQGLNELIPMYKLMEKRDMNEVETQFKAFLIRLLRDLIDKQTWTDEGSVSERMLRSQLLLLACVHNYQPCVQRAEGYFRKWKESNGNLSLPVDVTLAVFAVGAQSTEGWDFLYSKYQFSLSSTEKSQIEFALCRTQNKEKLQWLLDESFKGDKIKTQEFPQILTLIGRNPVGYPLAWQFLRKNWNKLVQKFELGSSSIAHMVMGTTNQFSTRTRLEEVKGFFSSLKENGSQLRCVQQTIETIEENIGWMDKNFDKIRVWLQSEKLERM
PGC1a acetyl inh – PGC1a acetylation modulation, inhibitor mode; AID 651687; inhibition, % at 15.6 µM; 350,000 compounds, 0.17% hits; U2OS PGC1a acetylation, AlphaScreen anti-acetyl-lysine; with virally co-expressed GCN5 acetyltransferase;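 active = every replicate shows inhibition of at least 40%; inconclusive = mean inhibition at least 40% but some replicate below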
Large screens that a line does not name were inactive; ! = not confirmed by another sample. In the library only some 3.2% were active in any assay of this set; here they are far more common.

C[C@@H]1CCCCO[C@@H](CN(C)Cc2ccc(C(F)(F)F)cc2)[C@@H](C)CN([C@H](C)CO)C(=O)c2cc(NC(=O)CCCN(C)C)ccc2O1	none (no result: CaV13 FRET inh)
Cc1nn(-c2ccccc2)c(C)c1NC(=O)COC(=O)CCOc1ccccc1	none
CC(=O)N(C[C@H]1N[C@H](CO)[C@@H]1c1ccccc1)C(C)C	none (no result: CaV13 FRET inh)
O=C(COC(=O)c1cccnc1Cl)Nc1cc(S(=O)(=O)N2CCCCCC2)ccc1Cl	INS-1E GSIS act 41.8, DENV2 CPE inconclusive (no result: PGC1a acetyl inh)
CCn1c(/C=C/c2cc[n+](C)cc2)nc2ccccc21	ERAP1 HTS inh 59
COc1cccc(OC)c1OCC(=O)Nc1ccc(S(=O)(=O)N2CCCC2)cc1	rRNA inh HTS -34
CC(=O)Nc1c(C(=O)C2CC2)oc2ccccc12	INS-1E GSIS act 49.7 (no result: DENV2 CPE)
CCOc1ccc(/C=N/NC(=O)c2ccc(F)cc2)cc1CN1CC2CC(C1)c1cccc(=O)n1C2 (stereo not given)	DENV2 CPE 20.3 (no result: CaV13 FRET inh)
C[C@H]1CCCCO[C@@H](CN(C)C)[C@@H](C)CN([C@@H](C)CO)C(=O)c2cc(NC(=O)CCC(F)(F)F)ccc2O1	none (no result: CaV13 FRET inh)
O=C(Cc1ccccc1)N1CC2(C1)[C@H](c1ccccc1)[C@H](CO)N2S(=O)(=O)Cc1ccccc1	none (no result: CaV13 FRET inh)
Cc1cc(/C=N/n2cnnc2)c(C)n1-c1ccc(OCc2ccccc2F)cc1	rRNA inh HTS -43
CN(C)c1ccc(CC(=O)N2CCCCC2c2cc(C(=O)Nc3ccccc3Cl)no2)cc1 (stereo not given)	INS-1E GSIS act 45.3
CCN1CCC(N2CCN(c3ccccc3OC)CC2)CC1	none
COc1ccccc1-c1ccc([C@@H]2[C@@H](C#N)N(C(=O)NC(C)C)[C@@H]2CO)cc1	DENV2 CPE inconclusive (no result: CaV13 FRET inh)
Cc1nc(C)c(-c2ccn(S(=O)(=O)c3ccc(Cl)cc3)n2)o1	rRNA inh HTS -19
CSc1ccc(Cn2c(C)c(C(=O)NCc3cccc(Cl)c3)sc2=O)cc1	CaV13 FRET inh 42 (no result: ERAP1 HTS inh, PGC1a acetyl inh)
CN(C)/N=C/C=C1\CCC/C(=C\c2ccc(F)c(F)c2)C1=O	rRNA inh HTS -27.0
C[C@H](CO)N1C[C@H](C)[C@H](CN(C)C(=O)C2CCCCC2)Oc2cc(-c3ccc(F)cc3)ccc2S1(=O)=O	none (no result: CaV13 FRET inh)
N#C/C(=C\c1c[nH]c2ccccc12)C(=O)NC1CCCC1	DENV2 CPE inconclusive, rRNA inh HTS -35
CCOC(=O)C1=CC[C@@H](c2ccc(OC)cc2)N(S(=O)(=O)c2ccc(C)cc2)[C@H]1CC	none
O=S(=O)(c1cccc(Cl)c1)N1[C@@H]2CNC[C@H]1C2c1ccc(-c2cccnc2)cc1 (stereo not given in full)	none (no result: CaV13 FRET inh)
COc1cccc(C(=O)C(C#N)=C(SC)SC)c1	DENV2 CPE 34
O=S(=O)(c1ccc(Cl)cc1)n1cccn1	DENV2 CPE inconclusive
Cc1ccc(OCC(=O)Nc2ccccc2N2CCCC2)c(C)c1	rRNA inh HTS -27 (no result: PGC1a acetyl inh)
C[C@H](CO)N1C[C@H](C)[C@H](CN(C)CC2CCCCC2)OCCCC[C@H](C)Oc2ccc(NC(=O)CCC(F)(F)F)cc2C1=O	none (no result: CaV13 FRET inh, ERAP1 HTS inh)
COCCOC(=O)N1C(=O)[C@@]2(c3cc(C#CC4(O)CCCCCC4)ccc31)[C@H](c1ccccc1OCCO)N1[C@H](c3ccccc3)[C@H](c3ccccc3)OC(=O)[C@H]1[C@@H]2C(=O)N1CCc2cc(OC)c(OC)cc2C1	none (no result: INS-1E GSIS act, CaV13 FRET inh, rRNA inh HTS)
COc1ccc(CN2[C@H](CO)[C@H]3c4ccccc4NC[C@H]32)cc1	none (no result: CaV13 FRET inh)
O=C(C[C@H]1C[C@@H]2c3cc(NC(=O)CC4CC4)ccc3O[C@@H]2[C@H](CO)O1)NCc1ccccc1	DENV2 CPE 97.7 (no result: CaV13 FRET inh)
C[C@H](CO)N1C[C@H](C)[C@H](CN(C)Cc2ccc(C(=O)O)cc2)OCCCC[C@H](C)Oc2ccc(NC(=O)CCCN(C)C)cc2C1=O	DENV2 CPE 30.2 (no result: CaV13 FRET inh)
CC(C)[C@H](NC(=O)C1CC1)C(=O)N1CCC[C@H]1C(=O)NCCc1ccccc1Cl	DENV2 CPE 28.9 (no result: CaV13 FRET inh, PGC1a acetyl inh)
C[C@H](CO)N1C[C@H](C)[C@@H](CN(C)S(=O)(=O)c2ccc(Cl)cc2)OCCCC[C@H](C)Oc2ccc(NC(=O)Nc3ccc4c(c3)OCO4)cc2C1=O	none (no result: CaV13 FRET inh)
COc1ccccc1-c1ccc([C@@H]2[C@H](CO)N3CCCCN(Cc4ccncc4)C[C@@H]23)cc1	none (no result: CaV13 FRET inh)
NC(=O)N/N=C/c1cn(-c2ccccc2)nc1-c1ccccc1	rRNA inh HTS -18
O=C(CCCN1C(=O)CSc2ncccc21)N1CCN(Cc2ccccc2)CC1	CaV13 FRET inh 37 (no result: ERAP1 HTS inh)
CCC(=O)Nc1ccc2c(c1)C(=O)N(C)C[C@@H](OC)[C@@H](C)CN(C(=O)c1cnccn1)[C@H](C)CO2	none (no result: CaV13 FRET inh)
CC[N+]1(C)CCC(=C2c3ccccc3CC(=O)c3sccc32)CC1 (stereo not given)	none (no result: INS-1E GSIS act, DENV2 CPE, rRNA inh HTS, ERAP1 HTS inh)
Nc1[nH]c(C(=O)c2ccc(Br)cc2)c(-c2ccc(F)cc2)c1C(=O)NCCc1c[nH]c2ccccc12	DENV2 CPE 26.5 (no result: rRNA inh HTS, PGC1a acetyl inh)
Cn1c(N)c(C(=O)N2CCN(c3ccccc3)CC2)c(=O)n(C)c1=O	DENV2 CPE 36.8
O=C(O)C[C@@H]1CC[C@H](NC(=O)c2ccccc2F)[C@H](CO)O1	none (no result: CaV13 FRET inh)
CCC(=O)N1[C@H](CO)[C@H](c2ccc(-c3cccc(OC)c3)cc2)[C@@H]1CNC(C)=O	none (no result: CaV13 FRET inh, PGC1a acetyl inh)
Cc1ccc2oc(=O)n(CCOc3ccccc3C)c2c1	none
Nc1ccc2nc(-c3ccccc3)sc2c1	none (no result: INS-1E GSIS act, DENV2 CPE, rRNA inh HTS, ERAP1 HTS inh)
O=C(Cc1cccnc1)N1[C@@H](CO)[C@@H]2c3ccccc3NC[C@@H]21	DENV2 CPE 24 (no result: CaV13 FRET inh)
C[C@@H]1CCCCO[C@H](CN(C)S(=O)(=O)c2ccc(Cl)cc2)[C@H](C)CN([C@@H](C)CO)C(=O)c2cc(NS(C)(=O)=O)ccc2O1	none (no result: CaV13 FRET inh)
COc1ccc(S(=O)(=O)Nc2ccc3c(c2)C(=O)N([C@H](C)CO)C[C@H](C)[C@@H](CN(C)C(=O)NC2CCCCC2)OCCCC[C@@H](C)O3)cc1	none (no result: CaV13 FRET inh)

Screening data (PubChem BioAssay)
